Measured values: PubChem BioAssay (NCATS)
“And” between values parts separate entries of the source, which are not always exact repeats. Equal entries are not always repeated. Inconclusive results are not listed. The source made the active and inactive calls. Unless noted, calls follow the shape of the dose curve; as a rule, active = well fitted curve in the direction sought with a large enough effect; inconclusive = small, poorly fitted or top-dose-only effect, or another doubt; inactive = no such curve, though single readings can be large; an effect the other way counts as inactive or inconclusive.

What was measured:
[1] = Cell Viability - LYMP2-026 (AID 989); details: LYMP2-026 lymphoblastoid cell viability, qHTS; series mostly up to 92.2 µM; also: % is scaled to controls: 0 for no effect and ±100 for the full control effect; nearly all actives have a fitted effect of over 50% in size
Method in brief: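 Human lymphoblastoid LYMP2-026 cells, 2500/well, exposed to compound 24 h at 37 C in complete medium. Viability as intracellular ATP by CellTiter-Glo luminescence; AC50 from Hill fits of qHTS concentration-response.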

[2] = Cell Viability - LYMP1-002 - Assay at 24 hr (AID 993); details: LYMP1-002 lymphoblastoid cells viability; series mostly up to 92.2 µM; also: % is scaled to controls: 0 for no effect and ±100 for the full control effect
Method in brief: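 Human lymphoblastoid LYMP1-002 cells (2500/well) treated 24 h at 37 °C; viability as intracellular ATP by CellTiter-Glo luminescence. Tetraoctylammonium bromide as positive control; AC50 from Hill-equation fits of qHTS concentration-response.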

[3] = Cell Viability - LYMP1-002 - Assay at 40 hr (AID 994); details: LYMP1-002 lymphoblastoid cell viability; series mostly up to 92.2 µM;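 also: 0% = DMSO only and full inhibition = 92 µM tetraoctylammonium bromide; nearly all actives have a fitted effect of over 60% in size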
Method in brief: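 LYMP1-002 human lymphoblastoid cells (2500/well, complete medium) were treated with compounds for 40 hr at 37 C. Intracellular ATP was measured by CellTiter-Glo luminescence, and AC50 values came from Hill-equation fits of concentration-response data; tetraoctylammonium bromide was the positive control.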

[4] = qHTS Assay for Lipid Storage Modulators (AID 1519; calls by dose curve); details: Drosophila S3 cells, BODIPY lipid droplet/cell ratio, laser cytometry, cells loaded with oleic acid
Method in brief: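 Cells seeded at 5,000 per well were treated with compounds over a concentration series and loaded with oleic acid (400 uM, as added). Lipid droplet fluorescence (488 nm excitation, 500-530 nm channel) was read by laser-scanning cytometry and normalized to 20 uM Triacsin C.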

[5] = Counterscreen for APE1 Inhibitors: Fluorescent Dye Displacement Validation Assay (AID 1707); details: fluorescent dye displacement from DNA; series mostly up to 57.1 µM;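 also: plate controls were ThO with dsDNA and no compound for no effect and ThO without dsDNA for full effect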
Method in brief: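 Assay buffer: Tris-HCl pH7.5 with 50mM NaCl, 2 mM MgCl2, 0.01% Tween-20. Dye 250 nM, duplex 50 nM final. Readout: decrease in ThO endpoint fluorescence, 480 nm excitation, 540 nm emission.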

[6] = target: Endonuclease 4 (Escherichia coli (strain K12)) (UniProt P0A6C1); test: Counterscreen for APE1 Inhibitors: qHTS Validation Assay for Inhibitors of Endonuclease IV (AID 1708); also: % is scaled to controls: 0 for no effect and ±100 for the full control effect; details: E. coli endonuclease IV, DNA cleavage fluorescence; series mostly up to 57.1 µM
Method in brief: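 Concentration-response counterscreen run identically to the APE1 assay: 15 min room-temperature preincubation of 2 nM enzyme with compound, reaction started with 50 nM quenched abasic DNA, progress taken from kinetic fluorescence.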

[7] = qHTS for differential inhibitors of proliferation of Plasmodium falciparum line 7G8 (AID 1815); details: Plasmodium falciparum 7G8 proliferation inhibition; series mostly up to 28.7 µM;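 also: parasite growth measured after three days of incubation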; also: potency is read from the fitted curve at half-maximal effect;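 as to activity change, negative = inhibition: plate controls were vehicle wells for no effect and reference inhibitor wells for full effect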
[8] = qHTS for differential inhibitors of proliferation of Plasmodium falciparum line GB4 (AID 1816); details: Potency: Plasmodium falciparum GB4 proliferation inhibition; series mostly up to 28.7 µM;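 also: parasite growth measured after 72 h incubation; 0% = vehicle DMSO and -100% = reference inhibitor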
[9] = qHTS for differential inhibitors of proliferation of Plasmodium falciparum line 3D7 (AID 1876);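 also: parasite growth measured after three days of culture; 0% = vehicle wells and -100% = reference inhibitor wells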; details: P. falciparum 3D7 proliferation inhibition; series mostly up to 28.7 µM
[10] = qHTS for differential inhibitors of proliferation of Plasmodium falciparum line D10 (AID 1877); details: series mostly up to 28.7 µM;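 also: parasites grown with compound for 72 h before DNA staining; plate controls were vehicle wells for no effect and reference inhibitor wells for full effect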
[11] = qHTS for differential inhibitors of proliferation of Plasmodium falciparum line Dd2 (AID 1882); details: Potency: Plasmodium falciparum Dd2 proliferation inhibition; series mostly up to 28.7 µM;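 also: plate controls were DMSO vehicle for no effect and 0.29 µM artemisinin for full effect; nearly all actives have a fitted effect of over 65% in size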
Method in brief: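 Dd2-infected erythrocytes (0.3% parasitemia, 2.5% hematocrit final) incubated with compound 72 h at 37 C, 5% CO2; lysed with saponin/Triton buffer containing SYBR Green I, incubated overnight in the dark, then read by fluorescence (485/535 nm). Normalized to 0.29 uM artemisinin and DMSO.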

[12] = qHTS for differential inhibitors of proliferation of Plasmodium falciparum line W2 (AID 1883); details: Potency: Plasmodium falciparum W2 proliferation inhibition; series mostly up to 28.7 µM;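 also: parasites grown with compound for 72 h before lysis and staining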; also: potency is read from the fitted curve at half-maximal effect;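 as to activity change, negative = inhibition: 0% = vehicle wells and -100% = control inhibitor wells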
[13] = qHTS for differential inhibitors of proliferation of Plasmodium falciparum line HB3 (AID 1886); details: Potency: Plasmodium falciparum HB3 proliferation inhibition; series mostly up to 28.7 µM;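 also: parasites grown with compound for 72 h before SYBR Green readout; plate controls were vehicle for no effect and reference inhibitor for full effect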
[14] = qHTS Assay for Identification of Small Molecule Inducers of Hypoxia Response (AID 2120; active = well fitted curve in the direction sought with a large enough effect in the signal ratio, with a control signal flat, not every such curve was filed as active; the % refers to the signal ratio; also: 0% is about no effect); details: hypoxia response reporter cells, beta-lactamase ratio readout; series mostly up to 104 µM
Method in brief: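 HRE-bla ME-180 cells in Opti-MEM with 0.5% dialyzed FBS, pre-plated 4-5 h, then compound titration for 17 h at 37 degrees Celsius. CCF4 loaded 2.5 h at room temperature; 460/530 nm ratio gave %Activity and AC50 for induction.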

[15] = target: Ferritin light chain (Equus caballus) (UniProt P02791); test: qHTS Validation Assay for Identification of Novel General Anesthetics (AID 2323); details: horse apoferritin, anesthetic-site fluorescent probe displacement; series mostly up to 76.9 µM; also: % is scaled to controls: 0 for no effect and ±100 for the full control effect
Sequence of Ferritin light chain (Equus caballus) (P02791 2-175 limits assumed): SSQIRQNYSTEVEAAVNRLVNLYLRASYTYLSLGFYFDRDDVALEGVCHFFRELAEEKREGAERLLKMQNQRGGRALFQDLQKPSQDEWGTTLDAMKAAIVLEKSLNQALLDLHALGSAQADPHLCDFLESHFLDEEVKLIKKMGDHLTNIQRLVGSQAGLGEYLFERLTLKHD
Method in brief: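 Fluorescence at 535 nm (excitation 380 nm) reported loss of 1-AMA binding to horse-spleen apoferritin (10 uM) in PBS with 50% saturated 1-aminoanthracene, after 10 min room-temperature incubation with compound; values from Hill fits of normalized response.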

[16] = target: alpha-glucosidase (Oryza sativa, rice) (UniProt Q653V4); test: Counterscreen for Glucocerebrosidase Inhibitors: qHTS Assay for Rice alpha-Glucosidase at pH 5.0 (AID 997); details: rice alpha-glucosidase enzyme activity; series mostly up to 76.9 µM;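 also: 0% = full activity with enzyme and -100% = basal without enzyme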
Method in brief: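 Rice alpha-glucosidase (4 nM final) with 400 uM 4-methylumbelliferyl-alpha-D-glucopyranoside in citrate buffer pH 5.0, 20 min at room temperature, stopped at pH 10; fluorescence 365/440 nm, compounds 0.7 nM–77 uM, AC50 from Hill fits.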

[17] = target: Alpha-galactosidase (Coffea arabica) (UniProt Q42656); test: Counterscreen for Glucocerebrosidase Inhibitors: qHTS Assay for Coffee Bean alpha-Galactosidase at pH 5.9 (AID 998); details: coffee bean alpha-galactosidase enzyme assay; series mostly up to 76.9 µM;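 also: plate controls were uninhibited enzyme for no effect and no-enzyme basal signal for full effect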
Sequence of Alpha-galactosidase (Coffea arabica) (Q42656 whole entry, looked up): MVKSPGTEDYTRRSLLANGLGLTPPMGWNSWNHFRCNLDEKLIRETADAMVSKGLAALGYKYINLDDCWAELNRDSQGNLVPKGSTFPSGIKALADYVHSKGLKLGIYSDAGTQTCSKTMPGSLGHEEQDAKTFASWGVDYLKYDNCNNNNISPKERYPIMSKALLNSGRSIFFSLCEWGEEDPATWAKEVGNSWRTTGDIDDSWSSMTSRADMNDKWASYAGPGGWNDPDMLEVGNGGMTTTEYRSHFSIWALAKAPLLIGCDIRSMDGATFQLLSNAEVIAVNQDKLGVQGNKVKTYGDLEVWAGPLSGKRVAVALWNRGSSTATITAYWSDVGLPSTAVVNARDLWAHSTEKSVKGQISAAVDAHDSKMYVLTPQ
Method in brief: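 Green coffee bean enzyme (2 nM final) was incubated with compounds (0.7 nM–77 uM) and 4-methylumbelliferyl alpha-D-galactopyranoside (80 uM) in citrate buffer pH 5.9, 20 min at room temperature. High-pH stop; fluorescence 365/440 nm; AC50 from Hill fits.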

[18] = target: DNA repair nuclease/redox regulator APEX1 (Homo sapiens) (UniProt P27695); test: qHTS Validation Assay for Inhibitors of the Human Apurinic/apyrimidinic Endonuclease 1 (APE1) (AID 1705;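 also: TAMRA fluorescence gain over two minutes as APE1 cuts a quenched THF abasic duplex; % is scaled to controls: 0 for no effect and ±100 for the full control effect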); details: purified APE1 endonuclease activity, fluorescence, titration; series mostly up to 57.1 µM
Sequence of DNA repair nuclease/redox regulator APEX1 (Homo sapiens) (P27695 whole entry, looked up): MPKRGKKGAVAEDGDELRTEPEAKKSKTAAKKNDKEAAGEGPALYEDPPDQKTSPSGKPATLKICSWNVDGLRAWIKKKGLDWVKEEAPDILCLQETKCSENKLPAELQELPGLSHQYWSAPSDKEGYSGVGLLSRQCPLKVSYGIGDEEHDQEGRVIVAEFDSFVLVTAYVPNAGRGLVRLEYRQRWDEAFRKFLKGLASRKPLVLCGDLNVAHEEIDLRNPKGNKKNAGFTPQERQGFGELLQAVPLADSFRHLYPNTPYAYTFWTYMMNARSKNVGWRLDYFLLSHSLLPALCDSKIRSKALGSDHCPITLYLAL
Method in brief: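 qHTS, 1536-well. APE1 + cpd 15 min RT → 50 nM TAMRA/BHQ-2 THF-abasic dsDNA substrate → kinetic fluorescence, 3 reads/60 s; delta(read3−read1) = reaction progress. No-enzyme buffer = negative control.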

[19] = Validation of Assay for Modulators of Lamin A Splicing (AID 1459; active = well fitted curve in the direction sought with a large enough effect in the signal ratio; the % refers to the signal ratio;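 also: cells exposed to compound for two days before reading; 0% is about no effect; ratio rise marks activators and ratio drop marks inhibitors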); details: Lamin A splicing dual RFP/GFP fluorescence reporter; series mostly up to 9.22 µM
Method in brief: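 HeLa S3 lamin A-EGFP/DsRed2 stable clone, 600 cells/well, Opti-MEM 2% FBS; compounds by pin tool; 48 hrs, 37 °C/5% CO2; Acumen 488 nm scan, objects 10-100 um; GFP/RFP intensity ratio.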

[20] = qHTS Assay for Modulators of Human Peripheral Myelin Protein 22 (PMP22) Expression/Activity (AID 1967; active = well fitted curve in the direction sought with a large enough effect in the signal ratio; the % refers to the signal ratio;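 also: 0% = untreated cells and 100% end not stated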); details: Cell-based PMP22 reporter, dual-color luciferase ratio, mouse Pmp22 promoter in mouse Schwann cells; series mostly up to 115 µM
Method in brief: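 Luminescence ratio of Pmp22 promoter-driven green luciferase to EF-alpha-driven red luciferase, in engineered mouse MSC80 Schwann cells, served as read-out. Compounds were incubated 24h; untreated cells defined 0% Activity; curves were classified by r2, magnitude and activity.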

[21] = measured here: cell count channel max response
[22] = measured here: lipid channel max response

NCC(O)c1ccc(O)cc1 (stereo not drawn)
inactive: outcome [1] | Potency [2] | Potency [3] | activity change, negative = inhibition ([4]; at 57.5 µM (top of the series)) 5.18% | Potency [5] | outcome [6] | Potency [7] | Potency [8] | Potency [9] | Potency [10] | Potency [11] | Potency [12] | Potency [13] | outcome [14] | outcome [15]
23.7%: max response [4, 22]
15.4%: max response [4, 21]

CCCC(C)(COC(N)=O)COC(=O)NC(C)C (stereo not drawn)
29.5% and 22.2%: max response [4, 22]
20.3% and 29.2%: max response [4, 21]
inactive: outcome [1] | Potency [2] | Potency [3] | outcome [16] | outcome [17] | activity change, negative = inhibition ([4]; at 57.5 µM (top of the series)) 3.44% and -3.03% | outcome [18] | Potency [5] | outcome [6] | Potency [7] | Potency [8] | Potency [9] | Potency [10] | Potency [11] | Potency [12] | Potency [13] | outcome [14] | outcome [15]

CC(C)=CCOc1c2occc2cc2ccc(=O)oc12
25.6%: max response [4, 22]
inactive: activity change, negative = inhibition ([4]; at 57.5 µM (top of the series)) 17.7%
5.47%: max response [4, 21]

O=[N+]([O-])c1cc([As](=O)(O)O)ccc1O
-1.97% and 10%: max response [4, 21]
inactive: activity change, negative = inhibition ([4]; at 25.7 µM (top of the series)) 0.724% | activity change, negative = inhibition ([4]; at 57.5 µM (top of the series)) 3.89%
0.435% and 19.2%: max response [4, 22]

CNCC(O)c1ccc(O)cc1 (stereo not drawn)
inactive: outcome [1] | Potency [2] | Potency [3] | outcome [16] | outcome [17] | outcome [18] | Potency [5] | outcome [6] | Potency [7] | Potency [8] | Potency [9] | Potency [10] | Potency [11] | Potency [12] | Potency [13] | outcome [14] | outcome [15]

Cc1ccc(-c2nc3ccc(C)cn3c2CC(=O)N(C)C)cc1
1.87%: max response [4, 21]
inactive: activity change, negative = inhibition ([4]; at 57.5 µM (top of the series)) 1.62%
4.31%: max response [4, 22]

CCCN1CCC[C@@H]2Cc3nc(N)ncc3C[C@H]21
inactive: outcome [16] | outcome [17] | outcome [18] | Potency [5] | outcome [6] | Potency [7] | Potency [8] | Potency [9] | Potency [10] | Potency [11] | Potency [12] | Potency [13] | outcome [15]

O=C1NCN(c2ccccc2)C12CCN(CC1COc3ccccc3O1)CC2 (stereo not drawn)
10.9%: max response [4, 21]
inactive: outcome [19] | activity change, negative = inhibition ([4]; at 57.5 µM (top of the series)) 1.66% | outcome [18] | Potency [5] | Potency [11] | outcome [20] | outcome [15]
12.8%: max response [4, 22]
active: Potency [7] 8.91 µM | Potency [12] 10 µM
